From PubChem BioAssay (NCATS)
Inconclusive results are not listed. Active and inactive are the calls of the source. Calls come from the whole dose curve; as a rule, active = well fitted inhibition curve with a large enough effect; inconclusive = small, poorly fitted or top-dose-only effect; inactive = no such curve, though single readings can be large or run the other way.

tested on: Zika virus NS2B-NS3 protease (linked construct); assay: Primary screen NINDS Rhodamine qHTS for Zika virus inhibitors (AID 1347160); settings: purified NS2B-NS3 protease, Rhodamine110 substrate fluorescence; series mostly up to 57.1 µM; activity change, negative = inhibition: at the top concentration; note: nearly all actives have a fitted effect of over 55% in size
Summary of the method: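 Each compound, titrated, sat 15 min with 25 nM linked protease before 1.5 microM Rhodamine110 substrate went in. Fluorescence gain over the next 15 min, in pH 8.0 Tris with Tween 20, gave Hill-fitted curves.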
% is set by controls: 0 for no effect and ±100 for the full control effect; potency is the fitted concentration of half-maximal effect.

**Q.** Which “activity change, negative = inhibition” value does the source give for `CCn1cc(C2=NOC(C(=O)Nc3c(C)n(C)n(-c4ccccc4)c3=O)C2)c(C)n1` (centres undefined) here?
**A.** 28.3% (inactive)

**Q.** With `NCCCC[C@H](NC(=O)[C@@H]1Cc2ccccc2CN1C(=O)CCC(=O)c1ccccc1)C(=O)NCC(c1ccccc1)c1ccccc1` as the compound, how does the “activity change, negative = inhibition” value read?
**A.** 109% (inactive)

**Q.** `CC(C)c1ccc(CC(=O)N2CCC[C@@H](c3cccc(OC(C)(C)C(=O)O)c3)C2)cc1` was tested. Which “activity change, negative = inhibition” value did it give?
**A.** -24.2% (inactive)

**Q.** How did the “outcome” value turn out when `COc1ccc(C[C@H](N)C(=O)N[C@H]2[C@@H](O)[C@H](n3cnc4c(N(C)C)ncnc43)O[C@@H]2CO)cc1` was run?
**A.** inactive

**Q.** How did the “activity change, negative = inhibition” value turn out when `C=C[C@@]1(C)CC(=O)C2[C@](C)(O1)[C@@H](OC(C)=O)[C@@H](O)[C@H]1C(C)(C)CCC[C@]21C` (some centres undefined) was run?
**A.** 6.34% [at 15.1 µM] (inactive)

**Q.** Which “activity change, negative = inhibition” value does the source give for `CC1CC(O)C2(C)C(C(=O)O)=CCCC2C1(C)CCc1ccoc1` (centres undefined) here?
**A.** -17.6% [at 33.1 µM] (inactive)

**Q.** How did the “activity change, negative = inhibition” value turn out when `CC1(CO)CC2C(O)C(=O)C3(CO)CC3(C)C2C1` (centres undefined) was run?
**A.** -0.333% (inactive)

**Q.** `C=C1CCC2C(C)(C)C(O)CCC2(C)C1CCC(C)CCOC(=O)CCC(=O)O` (centres undefined) was tested. Which “outcome” value did it give?
**A.** inactive [at 33.1 µM]

**Q.** With `COc1cc(C2Oc3c(OC)cc(/C=C/C(=O)OC[C@H]4O[C@@H](OC(C)(C)C(=O)O)[C@H](O)[C@@H](O)[C@@H]4O)cc3C2CO)ccc1O` (some centres undefined) as the compound, how does the “activity change, negative = inhibition” value read?
**A.** 22% [at 15.1 µM] (inactive)

**Q.** For `C[C@]12CCC[C@](C)(C(=O)O)C1CCC13C=C(CO)C(CCC12)C3` (some centres undefined), which “activity change, negative = inhibition” value is on record?
**A.** 29.7% [at 33.1 µM] (inactive)

**Q.** How did the “activity change, negative = inhibition” value turn out when `CC1(C)CCCC2(C)C(CO)C3CCC2C31` (centres undefined) was run?
**A.** 12.6% (inactive)

**Q.** Which “activity change, negative = inhibition” value does the source give for `CC(=O)C1CCC2(C)C3=C(CCC12C)C1(C)CCC(=O)C(C)(C)C1CC3` (centres undefined) here?
**A.** -9.09% [at 33.1 µM] (inactive)

**Q.** `CC1=C(CC(=O)O)c2cc(F)ccc2C1=Cc1ccc(S(C)(=O)=O)cc1` was tested. Which “activity change, negative = inhibition” value did it give?
**A.** 19.3% (inactive)

**Q.** `C/C=C/C=C/C(CC(=O)O)Nc1ccc(C=O)cc1` (centres undefined) was tested. Which Potency did it give?
**A.** 49.3 µM (active)

**Q.** With `C=CC(C)(C)C12CC3C(=O)NC(Cc4cnc[nH]4)C(=O)N3C1Nc1ccccc12` (centres undefined) as the compound, how does the “activity change, negative = inhibition” value read?
**A.** -2.2% [at 33.1 µM] (inactive)

**Q.** `COC(=O)C1C(c2ccc(O)cc2)C(C(=O)OC)C1c1ccc(O)cc1` (centres undefined) was tested. Which “activity change, negative = inhibition” value did it give?
**A.** -19.8% [at 33.1 µM] (inactive)

**Q.** Which “activity change, negative = inhibition” value does the source give for `CC(C)CNC(=O)/C=C/CCCCc1ccc2c(c1)OCO2` here?
**A.** -4.59% [at 33.1 µM] (inactive)

**Q.** For `COc1cc(/C=C/C(=O)OC2CC(C)=C(C(=O)O)/C2=C/CO[C@@H]2O[C@H](CO)[C@@H](O)[C@H](O)[C@H]2O)ccc1O` (some centres undefined), which “activity change, negative = inhibition” value is on record?
**A.** -26% [at 33.1 µM] (inactive)

**Q.** Which “activity change, negative = inhibition” value does the source give for `COC(=O)c1ccc(O[C@@H]2O[C@H](CO)[C@@H](O)[C@H](O)[C@H]2O)c(OC)c1` here?
**A.** -16.3% [at 33.1 µM] (inactive)

**Q.** For `C/C=C1/[C@H](O[C@@H]2O[C@H](CO)[C@@H](O)[C@H](O)[C@H]2O)OC=C(C(=O)OC)[C@H]1CC(=O)O[C@@H]1O[C@H](CO)[C@@H](O)[C@H](O)[C@H]1O`, which “activity change, negative = inhibition” value is on record?
**A.** 24% [at 15.1 µM] (inactive)

**Q.** With `C[C@@H]1O[C@@H](O[C@H]2[C@H](OC(=O)[C@]34CCC(C)(C)C[C@H]3C3=CCC5[C@@]6(C)C[C@H](O)[C@H](O[C@@H]7O[C@H](CO)[C@@H](O[C@@H]8O[C@H](CO)[C@@H](O)[C@H](O)[C@H]8O)[C@H](O)[C@H]7O)[C@@](C)(CO)C6[C@H](O)C[C@@]5(C)[C@]3(C)C[C@H]4O)OC[C@H](O)[C@@H]2O)[C@H](O)[C@H](O)[C@H]1O[C@@H]1OC[C@@H](O)[C@H](O[C@@H]2OC[C@](O)(CO)[C@H]2O)[C@H]1O` (some centres undefined) as the compound, how does the activity change, negative = inhibition read?
**A.** -19.4% [at 10.7 µM] (inactive)

**Q.** `Cc1nnc(C(C)C)n1C1CC2CCC(C1)N2CCC(NC(=O)C1CCC(F)(F)CC1)c1ccccc1` (centres undefined) was tested. Which “outcome” value did it give?
**A.** inactive

**Q.** With `CC(=O)N1c2ccccc2C2(O)CC3C(=O)NC(CC(C)C)C(=O)N3C12` (centres undefined) as the compound, how does the “activity change, negative = inhibition” value read?
**A.** 36.1% [at 33.1 µM] (inactive)

**Q.** For `CC(=O)O[C@H]1C[C@@H]2[C@]3(CC[C@]4(C)[C@@H](C5(C)CCC(C(C)(C)O)O5)[C@@H](O)C[C@@]24C)C[C@@]32CC[C@H](O[C@@H]3OC[C@@H](O)[C@H](O)[C@H]3O)C(C)(C)[C@H]12` (some centres undefined), which “activity change, negative = inhibition” value is on record?
**A.** -12.1% [at 15.1 µM] (inactive)

**Q.** With `CC1CCC2C(C)(C)C(O)CCC2(C)C12Cc1c(O)cc3c(c1O2)CN=C3N` (centres undefined) as the compound, how does the “activity change, negative = inhibition” value read?
**A.** -10.7% [at 33.1 µM] (inactive)

**Q.** For `CC(C)C1(O[C@@H]2O[C@H](CO)[C@@H](O)[C@H](O)[C@H]2O)CC=C(CO)CC1` (some centres undefined), which “activity change, negative = inhibition” value is on record?
**A.** -16.8% [at 33.1 µM] (inactive)

**Q.** Which “activity change, negative = inhibition” value does the source give for `CC1CCC2(O1)C(C)(C)CC(O[C@@H]1O[C@H](CO[C@@H]3OC[C@](O)(CO)[C@H]3O)[C@@H](O)[C@H](O)[C@H]1O)CC2(C)O` (some centres undefined) here?
**A.** -26.5% [at 33.1 µM] (inactive)

**Q.** Which “outcome” value does the source give for `CC(C)CC(=O)OC[C@H]1O[C@@](COC(=O)CC(C)C)(O[C@H]2O[C@H](CO)[C@@H](O)[C@H](O)[C@H]2O)[C@@H](OC(=O)CC(C)C)[C@@H]1OC(=O)CC(C)C` here?
**A.** inactive [at 15.1 µM]

**Q.** `COc1ccccc1[C@@H]1C2=C(CC(C)(C)CC2=O)Nc2n[nH]c(C(F)(F)F)c21` was tested. Which “activity change, negative = inhibition” value did it give?
**A.** -20.9% (inactive)

**Q.** Which “activity change, negative = inhibition” value does the source give for `CN1C(=O)c2ccccc2NC(=O)[C@]12O[C@@H]2c1cccc(O)c1` here?
**A.** -12% (inactive)

**Q.** For `COc1cc([C@@H]2Oc3c(OC)cc(CCCO)cc3[C@@H]2CO[C@@H]2O[C@H](CO)[C@@H](O)[C@H](O)[C@H]2O)ccc1O`, which “outcome” value is on record?
**A.** inactive [at 33.1 µM]

**Q.** With `C=C(C)C1CC2(CO)C(=CC1=O)CCC(O)C2C` (centres undefined) as the compound, how does the “activity change, negative = inhibition” value read?
**A.** 16% (inactive)

**Q.** Which “activity change, negative = inhibition” value does the source give for `C=C1CCC2C(OC(=O)C2(O)COC(C)=O)C2C(=C)C(O)CC12` (centres undefined) here?
**A.** -5.88% [at 33.1 µM] (inactive)

**Q.** For `CC(=O)O[C@@H]1[C@H]2[C@@H](OC(=O)c3ccccc3)[C@@H](C)C[C@]2(O)[C@H](OC(C)=O)[C@@]2(C)[C@@H]3CC(C)(C)C(=O)[C@]3(OC(C)=O)C[C@@]12C`, which “activity change, negative = inhibition” value is on record?
**A.** -5.8% [at 15.1 µM] (inactive)

**Q.** Which “activity change, negative = inhibition” value does the source give for `C[C@@H]1O[C@@H](O[C@H]2[C@H](O[C@H]3[C@H](O[C@H]4CC[C@@]5(C)C(CC[C@]6(C)C5CC=C5[C@@H]7CC(C)(C(=O)O)C[C@@H](O)[C@]7(C)CC[C@]56C)[C@@]4(C)CO)O[C@H](C(=O)O)[C@@H](O)[C@@H]3O)O[C@H](CO)[C@H](O)[C@@H]2O)[C@H](O)[C@H](O)[C@H]1O` (some centres undefined) here?
**A.** -7.56% [at 15.1 µM] (inactive)

**Q.** How did the “activity change, negative = inhibition” value turn out when `CC(C)(OC1OC(CO)C(O)C(O)C1O)C1CCC(O)(CO)C2CC(O)C(C)(O)C2C1` (centres undefined) was run?
**A.** 4.31% [at 33.1 µM] (inactive)

**Q.** `CC(=O)c1cnc2ccc(-c3cc(Cl)c(O)c(Cl)c3)nc2c1NC1CCC(CN(C)C)CC1` (centres undefined) was tested. Which outcome did it give?
**A.** inactive; activator [at 10.7 µM]

**Q.** `CC(C)[C@H]1CCC(CO)=C[C@@H]1/C=C(\CO)C(=O)O` was tested. Which “activity change, negative = inhibition” value did it give?
**A.** 27.3% (inactive)

**Q.** `CC(C)C1=CC2=CCC3[C@](C)(CCC[C@@]3(C)C(=O)O)C2CC1=O` (some centres undefined) was tested. Which “activity change, negative = inhibition” value did it give?
**A.** -12.3% [at 33.1 µM] (inactive)
